This is part of a sample that, as a whole, favours compounds with a hit. Of some 79,000 tested, about 15% had one in any assay. The source made the active and inactive calls. Cut-off read from the data, not from the text of the source: active = growth inhibition above about 70%; inactive = the rest.
How the values were obtained:
[1] = NCI Yeast Anticancer Drug Screen. Data for the rad50 strain (AID 155);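 note: 0% = growth of vehicle-only cultures of the same strain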; settings: S. cerevisiae rad50 strain growth inhibition; at 50.0 µM; active compounds read high
Outline: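 Genetically altered yeast (DNA repair pathway); compound treatment; growth inhibition vs vehicle ctrl.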

[2] = NCI Yeast Anticancer Drug Screen. Data for the mec2-1 strain (AID 157); settings: S. cerevisiae mec2-1 strain, at 50.0 µM, active compounds read high
Outline: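 Each compound was tested on mec2-1 yeast, a strain altered in DNA damage repair or cell cycle control. Growth inhibition is reported relative to vehicle.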

[3] = NCI Yeast Anticancer Drug Screen. Data for the sgs1 mgt1 strain (AID 161);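 note: 0% = growth of cultures given vehicle only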; settings: S. cerevisiae sgs1 mgt1 strain, at 50.0 µM, active compounds read high
Outline: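 Inhibition of yeast growth, normalised to vehicle-treated controls, is reported for a strain bearing genetic alterations in DNA damage repair.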

[4] = NCI Yeast Anticancer Drug Screen. Data for the cln2 rad14 strain (AID 165);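 note: 0% = growth equal to vehicle treated cultures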; settings: S. cerevisiae cln2 rad14 strain, at 50.0 µM, active compounds read high
Outline: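 Test compounds were added to cln2 rad14 yeast cultures; inhibition of growth was then determined by comparison with vehicle treatment.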

[5] = NCI Yeast Anticancer Drug Screen. Data for the bub3 strain (AID 167); settings: S. cerevisiae bub3 mutant strain, at 50.0 µM, active compounds read high
Outline: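 Yeast carrying a defined mutation is treated with each compound, and growth is compared with that of vehicle-exposed cells to give inhibition.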

[6] = NCI Yeast Anticancer Drug Screen. Data for the mlh1 rad18 strain (AID 175); settings: S. cerevisiae mlh1 rad18 strain growth inhibition; at 50.0 µM; active compounds read high
Outline: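 Inhibition values reflect reduced growth of mutant yeast versus vehicle-treated controls following compound exposure; the mutations affect DNA damage repair.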

Measured: growth inhibition

O=C1c2ccccc2C(=O)c2c1cccc2S(=O)(=O)Nc1ccccc1
inactive: [1] -1.45% | [2] 8.85% | [3] 11.2% | [4] -30.1% | [5] 20.1% | [6] -3.6%

CN(C)c1ccc(/C=C2\N=C(c3ccc([N+](=O)[O-])cc3)OC2=O)cc1
inactive: [1] 1.35% | [2] -6.75% | [3] 17.1% | [4] 6.95% | [5] 14.9% | [6] 7.55%

N#CC1=C(O)/C(=C\C=C\c2ccccc2)N(C(=O)c2ccccc2)C1=N
inactive: [1] 12.2% | [2] -7.6% | [3] -6.2% | [4] 10.2% | [5] -6.85% | [6] 19.1%

CCCCCCCCCCCC(=O)O
inactive: [1] -0.85% | [2] 0.7% | [3] 25.6% | [4] -7.45% | [5] 10.1% | [6] 19.2%

O=C(Nc1ccc(NC(=O)Nc2cc(C(F)(F)F)ccc2Oc2ccc(Cl)c(Cl)c2)cc1)Nc1cc(C(F)(F)F)ccc1Oc1ccc(Cl)c(Cl)c1
inactive: [1] -28.2% | [2] -45.4% | [3] -13.4% | [4] -23.2% | [5] -35.1% | [6] -19.7%

O=C1Cc2c(-c3cccs3)cc(-c3ccccc3)nc2-c2ccccc2N1
inactive: [1] 0% | [2] -3.9% | [3] 3.4% | [4] 18.2% | [5] -4.75% | [6] 7.85%

CCCCCCCCCCCCCCCCCCNC(=O)c1c(Br)c(Br)cc(Br)c1C(=O)O
inactive: [1] -1.45% | [2] 8.55% | [3] 13.2% | [4] -8.35% | [5] -3.7% | [6] 6.75%

O=C(CCCn1ccnc1[N+](=O)[O-])NCCn1ccnc1[N+](=O)[O-]
inactive: [1] 5.95% | [2] 9.35% | [3] -9.9% | [4] 17.4% | [5] -11.8% | [6] -12.3%

O=C(O)CSc1c(Cl)c(=O)oc2ccc(Cl)cc12
inactive: [1] 30.3% | [2] -6.6% | [3] 20.2% | [4] -2% | [5] 17% | [6] 43.9%

CC1(C)NN=C([N+](=O)[O-])C1c1ccccc1 (stereo unspecified)
inactive: [1] 5.95% | [2] 10.7% | [3] 7.2% | [4] -14.4% | [5] -11% | [6] 6.65%

CCCCCCCCCCCCCCCCOC(=O)c1cc([N+](=O)[O-])cc([N+](=O)[O-])c1Sc1ncnc2nc[nH]c12
inactive: [1] -3.8% | [2] -7.8% | [3] 3.5% | [4] -2.35% | [5] -21.2% | [6] -32.2%

Cc1ccsc1C(=O)c1ccccc1
inactive: [1] -11.6% | [2] -7% | [3] -5.65% | [4] -24.6% | [5] -1.5% | [6] 5.45%

O=[N+]([O-])c1ccc(N/N=C/C2CC=CCC2)c([N+](=O)[O-])c1 (stereo unspecified)
inactive: [1] 7% | [2] -6.8% | [3] -8.55% | [4] -13.1% | [5] -5.65% | [6] 5.25%

CCCCSCC(N)C(=O)OC (stereo unspecified)
inactive: [1] 19.1% | [2] -11.2% | [3] 4% | [4] -65.5% | [5] 3.75% | [6] 2.8%

CC(C)(C)c1cc2ccc(C(N)=O)cc2c(=O)[nH]1
inactive: [1] -23.7% | [2] -29.8% | [3] -1.65% | [4] 1.2% | [5] -8.8% | [6] -4.95%

O[C@@H]1CC2(Cl)CC1(Cl)C(Cl)=C2Cl (stereo partly specified)
inactive: [1] 19.4% | [2] 5.5% | [3] 11.7% | [4] -2.05% | [5] -4.1% | [6] 18.5%

COc1ccc2ncc(COC(C)=O)c(COC(C)=O)c2c1
inactive: [1] -10.9% | [2] -9.45% | [3] -7.8% | [4] 14.7% | [5] -12.4% | [6] -8.4%

Cc1cccc(C(=O)NN)c1
inactive: [1] -4.15% | [2] 10.2% | [3] -20.2% | [4] -5.4% | [5] -0.2% | [6] -5.95%

c1ccc(CCCC2Sc3cccc4cccc(c34)S2)cc1
inactive: [1] -47.2% | [2] -25.6% | [3] -18.6% | [4] 14.4% | [5] -16% | [6] -28.5%

O=[N+]([O-])c1ccc(CCCn2cnc3c(Cl)ncnc32)c([N+](=O)[O-])c1
inactive: [1] 15% | [2] 0.95% | [3] 7.95% | [4] -1.45% | [5] 1.2% | [6] -10.6%

C=C(C(=C)P(=S)(c1ccccc1)c1ccccc1)P(=S)(c1ccccc1)c1ccccc1
inactive: [1] -10% | [2] -10.7% | [3] -37.1% | [4] -7.15% | [5] -5.8% | [6] -16.3%

CCC1(O)CCCCC1
inactive: [1] -16.4% | [2] -23.4% | [3] -30.1% | [4] -37.9% | [5] -18.6% | [6] -21.7%

C[C@@H](Oc1ccc(Oc2cnc3ccc(Cl)cc3n2)cc1)C(=O)O
inactive: [1] 15.8% | [2] 5.4% | [3] 4.2% | [4] 37.8% | [5] 15.2% | [6] 3.95%

COc1ccc(N(C)CN(C)c2nc(N(C)C)nc(N(C)C)n2)cc1
inactive: [1] -67.8% | [2] -30.8% | [3] -43% | [4] -45.4% | [5] -60.8% | [6] -62.9%

NC(=S)c1cccc(C(N)=S)n1
inactive: [1] 18.7% | [2] 19.9% | [3] 23.9% | [4] -27.9% | [5] 22.6% | [6] 26.6%

COc1cccc(/C=C\c2ccc(O)cc2)c1
active: [1] 87% | [2] 91% | [3] 92% | [4] 92% | [5] 91.2% | [6] 91.5%

Cc1cccc(OCCCCCl)c1
inactive: [1] -18% | [2] -9.7% | [3] -8.25% | [4] 10.4% | [5] -20.6% | [6] -9.3%

Nc1nc(N)c(-c2ccccc2)c(CCC(=O)Nc2ccc(Cl)cc2)n1
inactive: [1] -34.8% | [2] 3.95% | [3] -3.35% | [4] -27.9% | [5] -21.5% | [6] 7.8%

Cc1ccc(S(=O)(=O)N2CCCC(O)c3ccccc32)cc1 (stereo unspecified)
inactive: [1] -18.2% | [2] -15.8% | [3] -29.4% | [4] 11.7% | [5] 6.65% | [6] 3.85%

COc1ccc([N+](=O)[O-])c2ccc(=O)oc12
inactive: [1] -9.9% | [2] 5.2% | [3] -4.1% | [4] -0.35% | [5] 4.75% | [6] 9.9%

O=C=Nc1cccc([N+](=O)[O-])c1
inactive: [1] -0.65% | [2] -5.7% | [3] -0.75% | [4] -5.05% | [5] -27.9% | [6] -40.5%

O=C1NC(=O)C(c2cccc(F)c2)N1 (stereo unspecified)
inactive: [1] -12.1% | [2] -12.3% | [3] 9.7% | [4] -9% | [5] 4.7% | [6] -7.7%

COc1ccc2c(c1)C(=O)C1(C2)[C@H](c2ccccc2)C2C(=O)c3cc(OC)ccc3C2[C@H]1c1ccccc1 (stereo partly specified)
inactive: [1] -20.4% | [2] -3% | [3] 11.9% | [4] -5.2% | [5] 21.1% | [6] 9.3%

O=C(Nc1ccc([N+](=O)[O-])cc1)N1CCOCC1
inactive: [1] 4.8% | [2] -17.8% | [3] 21.5% | [4] -1.25% | [5] 25.2% | [6] 15.2%

COc1ccc(C2(O)c3ccccc3C(=O)c3ccc(OC)cc32)cc1 (stereo unspecified)
inactive: [1] -3.15% | [2] -10.6% | [3] 4.15% | [4] 14.8% | [5] -11.1% | [6] -10.5%

CC1(C)N=C(N)N=C(N)N1c1cccc(OCCCOc2ccc([N+](=O)[O-])cc2)c1
inactive: [1] -31.9% | [2] -23.6% | [3] -17.1% | [4] -44.9% | [5] -7.8% | [6] -26.4%

COc1ccc(N2C(=O)C3c4[nH]c5cccc(C)c5c4C4CCC(C(C)(C)C)CC4C3C2=O)cc1 (stereo unspecified)
inactive: [1] 8.75% | [2] -21.1% | [3] -5.75% | [4] -10.6% | [5] 2.8% | [6] 6%

Cc1nc2ccc(Cl)cc2c(Cl)c1CCCl
inactive: [1] 12.1% | [2] 6.5% | [3] -19.9% | [4] -8.15% | [5] 31.5% | [6] 13.8%

CCOC(=O)/C(F)=C/c1cccc(C#N)c1
inactive: [1] 41.6% | [2] -3.35% | [3] 8.1% | [4] 24.7% | [5] 30.7% | [6] 23.9%

CC(C)(C)C1=CC(=N/N=c2\scc(-c3ccccc3)n2Cc2ccccc2)C=C(C(C)(C)C)C1=O
inactive: [1] 17.4% | [2] -4.6% | [3] -5.35% | [4] -29.5% | [5] -11.6% | [6] -2.6%

COC(=O)C1(O)C(=O)NC2=C1C(=O)c1ccccc1C2=O (stereo unspecified)
inactive: [1] 9.75% | [2] 5.8% | [3] 8.05% | [4] -8.7% | [5] 28.9% | [6] 13.8%
